# According to PubChem BioAssay:
# The source made the active and inactive calls.
# Legend:
# [1] = binders of probe aFSTL3 on microarray, primary screen, stem cell growth factor project, biochemical, small-molecule microarray, fluorescence 635/667 (AID 1064); details: higher = more signal;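 also: measures binding of the biotinylated anti-FSTL3 antibody to printed compounds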
# [2] = binders from COS7 lysate, DM2A8 probe, primary screen, torsin A project, cell lysate, small-molecule microarray, fluorescence 635/667 (AID 1065); details: higher = more signal, COS7 lysate expressing mutant human TOR1A
# [3] = binders of probe aFGF2 on microarray, primary screen, stem cell growth factor project, biochemical, small-molecule microarray, fluorescence 635/667 (AID 1067); details: higher = more signal;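 also: measures binding of biotinylated aFGF2 protein to printed compounds on slides; z-score merges feature fluorescence and signal-to-noise across triplicate slides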
# [4] = binders of probe aFGF10 on microarray, primary screen, stem cell growth factor project, biochemical, small-molecule microarray, fluorescence 635/667 (AID 1071); details: higher = more signal;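 also: score merges 667 nm spot intensity and signal to noise from triplicate slides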
# [5] = target: Neurogenic locus notch homolog protein 2 (Homo sapiens) (UniProt Q04721); assay: Notch2 binders on small-molecule microarrays, primary screen, biochemical, small-molecule microarray, 635 nm fluorescence, stem cell growth factors (AID 1073); details: Notch2 binding, higher = more signal
# [6] = target: Pro-neuregulin-1, membrane-bound isoform (Homo sapiens) (UniProt Q02297); assay: NRG1 binders on small-molecule microarrays, primary screen, psychiatric disease protein project, biochemical, small-molecule microarray, fluorescence 635/667 (AID 1075); details: NRG1 binding, 635 nm fluorescence, higher = more signal;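 also: score combines 667 nm spot fluorescence with signal to noise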
# Sequence of Pro-neuregulin-1, membrane-bound isoform (Homo sapiens) (Q02297 whole entry, looked up, the tested form may be a part, canonical isoform): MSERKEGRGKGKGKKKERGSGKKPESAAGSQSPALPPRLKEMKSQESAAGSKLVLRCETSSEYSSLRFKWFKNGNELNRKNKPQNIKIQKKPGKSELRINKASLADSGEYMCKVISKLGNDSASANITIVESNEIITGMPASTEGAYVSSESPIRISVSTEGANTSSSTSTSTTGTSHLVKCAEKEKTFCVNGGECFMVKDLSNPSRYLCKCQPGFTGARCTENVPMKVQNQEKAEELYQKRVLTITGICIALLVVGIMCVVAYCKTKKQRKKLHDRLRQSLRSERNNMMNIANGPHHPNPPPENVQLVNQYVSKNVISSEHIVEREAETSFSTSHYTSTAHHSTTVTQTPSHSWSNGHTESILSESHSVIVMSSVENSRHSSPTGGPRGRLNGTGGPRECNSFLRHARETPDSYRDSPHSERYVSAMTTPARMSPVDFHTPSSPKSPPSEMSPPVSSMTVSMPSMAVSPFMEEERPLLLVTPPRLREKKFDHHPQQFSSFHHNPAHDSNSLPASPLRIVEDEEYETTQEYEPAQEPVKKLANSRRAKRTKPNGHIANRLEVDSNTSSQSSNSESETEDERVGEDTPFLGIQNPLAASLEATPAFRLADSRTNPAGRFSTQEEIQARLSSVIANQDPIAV
# [7] = system: Neuregulin-1 EGF-like domain; assay: binders of neuregulin-1 EGF-like domain, primary screen, biochemical, small-molecule microarray, 635 nm fluorescence (AID 1081); details: small-molecule microarray binding, higher = more signal;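 also: binding of the protein to compounds printed on small-molecule microarray slides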
# [8] = FRG1 promoter luciferase signal modulators, primary screen, FRG1 inhibition for FSHD, cell-based, C2C12 myotubes, firefly/Renilla luciferase, luminescence (AID 1084); details: higher = more signal, called active from +8 up or from −8 down
# [9] = binders of probe aFST on microarray, primary screen, stem cell growth factor project, biochemical, small-molecule microarray, fluorescence 635/667 (AID 1086); details: higher = more signal;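 also: score merges 667 nm fluorescence with signal-to-noise of each printed compound spot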
# [10] = binders of probe aHhip on microarray, primary screen, stem cell growth factor project, biochemical, small-molecule microarray, fluorescence 635/667 (AID 1087); details: higher = more signal;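 also: score merges spot fluorescence at 667nm with spot signal to noise ratio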
# [11] = system: PRMT1 (protein arginine N-methyltransferase 1); assay: PRMT1 binders on small-molecule microarrays, primary screen, biochemical, small-molecule microarray, 635 nm fluorescence (AID 1088); details: small-molecule microarray binding, higher = more signal;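 also: binding of Prmt1 protein to compounds spotted on small-molecule microarray slides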
# [12] = yeast growth modulation, basal conditions, primary screen, YJM789 clinical isolate, OD600, 24 h (AID 1089);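 also: growth of clinical yeast isolate S. cerevisiae YJM 789 seeded 1000 cells per well; test concentration not given here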; details: S. cerevisiae YJM789 growth, higher = more signal, called active from +8 up or from −8 down
# [13] = fission yeast growth modulation, primary screen, strain 972, OD600, 24 h, no modulator (AID 1090);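 also: basal condition with compound alone and no growth modifier present; test concentration not given here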; details: S. pombe 972 growth, higher = more signal, called active from +8 up or from −8 down
# [14] = S. cerevisiae growth modulation with rapamycin, primary screen, strain BY4716, OD600, 96 h (AID 1091); details: higher = more signal, called active from +8 up or from −8 down; also: test concentration not given here
# [15] = target: Torsin-1A-interacting protein 2 (Homo sapiens) (UniProt Q8NFQ8); assay: LULL1 binders on small-molecule microarray, primary screen, cell lysate, human LULL1 lysate, 635/667 nm fluorescence (AID 1092); details: hLULL1 lysate binding, 635 nm fluorescence, higher = more signal;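 also: probe is lysate of COS7 cells overexpressing human LULL1; score merges per-feature 667 nm fluorescence with signal-to-noise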
# Sequence of Torsin-1A-interacting protein 2 (Homo sapiens) (Q8NFQ8 whole entry, looked up): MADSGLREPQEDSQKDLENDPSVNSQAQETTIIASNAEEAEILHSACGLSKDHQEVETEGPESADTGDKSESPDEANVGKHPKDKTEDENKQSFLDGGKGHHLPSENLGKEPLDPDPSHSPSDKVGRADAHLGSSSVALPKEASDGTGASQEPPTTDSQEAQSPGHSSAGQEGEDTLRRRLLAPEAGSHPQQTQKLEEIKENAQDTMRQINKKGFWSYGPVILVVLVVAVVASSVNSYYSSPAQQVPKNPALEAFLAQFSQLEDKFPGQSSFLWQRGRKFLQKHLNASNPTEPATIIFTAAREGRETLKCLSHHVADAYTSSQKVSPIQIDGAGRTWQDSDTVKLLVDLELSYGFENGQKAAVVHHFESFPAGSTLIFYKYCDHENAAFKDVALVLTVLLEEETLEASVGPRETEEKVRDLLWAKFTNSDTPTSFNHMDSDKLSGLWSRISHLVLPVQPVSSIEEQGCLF
# [16] = E. coli growth modulation, two-sided OD650, primary screen, E. coli filamentation project, strain DRC41, 24 h (AID 1093); details: OD650, 24 h, higher = more signal, called active from +8 up or from −8 down;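 also: MC1000 strain lacking acrAB efflux and sulA so SOS filamentation is blocked; test concentration not given here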
# [17] = small-molecule microarray binders of probe aLefty2, primary screen, biochemical, biotinylated probe, 635/667 nm fluorescence (AID 1094); details: higher = more signal;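 also: score merges spot fluorescence near 667 nm with spot signal-to-noise ratio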
# [18] = system: Noggin (protein binding on small-molecule microarray); assay: Noggin binders on small-molecule microarray, primary screen, biochemical, 635/667 nm fluorescence (AID 1095); details: 635 nm fluorescence, higher = more signal;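 also: score merges 667 nm feature fluorescence with signal to noise over triplicate slides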
# [19] = target: Neurogenic locus notch homolog protein 3 (Homo sapiens) (UniProt Q9UM47); assay: NOTCH3 binders on small-molecule microarray, primary screen, biochemical, 635/667 nm fluorescence (AID 1096); details: NOTCH3 binding, 635 nm fluorescence, higher = more signal
# Sequence of Neurogenic locus notch homolog protein 3 (Homo sapiens) (Q9UM47 whole entry, looked up): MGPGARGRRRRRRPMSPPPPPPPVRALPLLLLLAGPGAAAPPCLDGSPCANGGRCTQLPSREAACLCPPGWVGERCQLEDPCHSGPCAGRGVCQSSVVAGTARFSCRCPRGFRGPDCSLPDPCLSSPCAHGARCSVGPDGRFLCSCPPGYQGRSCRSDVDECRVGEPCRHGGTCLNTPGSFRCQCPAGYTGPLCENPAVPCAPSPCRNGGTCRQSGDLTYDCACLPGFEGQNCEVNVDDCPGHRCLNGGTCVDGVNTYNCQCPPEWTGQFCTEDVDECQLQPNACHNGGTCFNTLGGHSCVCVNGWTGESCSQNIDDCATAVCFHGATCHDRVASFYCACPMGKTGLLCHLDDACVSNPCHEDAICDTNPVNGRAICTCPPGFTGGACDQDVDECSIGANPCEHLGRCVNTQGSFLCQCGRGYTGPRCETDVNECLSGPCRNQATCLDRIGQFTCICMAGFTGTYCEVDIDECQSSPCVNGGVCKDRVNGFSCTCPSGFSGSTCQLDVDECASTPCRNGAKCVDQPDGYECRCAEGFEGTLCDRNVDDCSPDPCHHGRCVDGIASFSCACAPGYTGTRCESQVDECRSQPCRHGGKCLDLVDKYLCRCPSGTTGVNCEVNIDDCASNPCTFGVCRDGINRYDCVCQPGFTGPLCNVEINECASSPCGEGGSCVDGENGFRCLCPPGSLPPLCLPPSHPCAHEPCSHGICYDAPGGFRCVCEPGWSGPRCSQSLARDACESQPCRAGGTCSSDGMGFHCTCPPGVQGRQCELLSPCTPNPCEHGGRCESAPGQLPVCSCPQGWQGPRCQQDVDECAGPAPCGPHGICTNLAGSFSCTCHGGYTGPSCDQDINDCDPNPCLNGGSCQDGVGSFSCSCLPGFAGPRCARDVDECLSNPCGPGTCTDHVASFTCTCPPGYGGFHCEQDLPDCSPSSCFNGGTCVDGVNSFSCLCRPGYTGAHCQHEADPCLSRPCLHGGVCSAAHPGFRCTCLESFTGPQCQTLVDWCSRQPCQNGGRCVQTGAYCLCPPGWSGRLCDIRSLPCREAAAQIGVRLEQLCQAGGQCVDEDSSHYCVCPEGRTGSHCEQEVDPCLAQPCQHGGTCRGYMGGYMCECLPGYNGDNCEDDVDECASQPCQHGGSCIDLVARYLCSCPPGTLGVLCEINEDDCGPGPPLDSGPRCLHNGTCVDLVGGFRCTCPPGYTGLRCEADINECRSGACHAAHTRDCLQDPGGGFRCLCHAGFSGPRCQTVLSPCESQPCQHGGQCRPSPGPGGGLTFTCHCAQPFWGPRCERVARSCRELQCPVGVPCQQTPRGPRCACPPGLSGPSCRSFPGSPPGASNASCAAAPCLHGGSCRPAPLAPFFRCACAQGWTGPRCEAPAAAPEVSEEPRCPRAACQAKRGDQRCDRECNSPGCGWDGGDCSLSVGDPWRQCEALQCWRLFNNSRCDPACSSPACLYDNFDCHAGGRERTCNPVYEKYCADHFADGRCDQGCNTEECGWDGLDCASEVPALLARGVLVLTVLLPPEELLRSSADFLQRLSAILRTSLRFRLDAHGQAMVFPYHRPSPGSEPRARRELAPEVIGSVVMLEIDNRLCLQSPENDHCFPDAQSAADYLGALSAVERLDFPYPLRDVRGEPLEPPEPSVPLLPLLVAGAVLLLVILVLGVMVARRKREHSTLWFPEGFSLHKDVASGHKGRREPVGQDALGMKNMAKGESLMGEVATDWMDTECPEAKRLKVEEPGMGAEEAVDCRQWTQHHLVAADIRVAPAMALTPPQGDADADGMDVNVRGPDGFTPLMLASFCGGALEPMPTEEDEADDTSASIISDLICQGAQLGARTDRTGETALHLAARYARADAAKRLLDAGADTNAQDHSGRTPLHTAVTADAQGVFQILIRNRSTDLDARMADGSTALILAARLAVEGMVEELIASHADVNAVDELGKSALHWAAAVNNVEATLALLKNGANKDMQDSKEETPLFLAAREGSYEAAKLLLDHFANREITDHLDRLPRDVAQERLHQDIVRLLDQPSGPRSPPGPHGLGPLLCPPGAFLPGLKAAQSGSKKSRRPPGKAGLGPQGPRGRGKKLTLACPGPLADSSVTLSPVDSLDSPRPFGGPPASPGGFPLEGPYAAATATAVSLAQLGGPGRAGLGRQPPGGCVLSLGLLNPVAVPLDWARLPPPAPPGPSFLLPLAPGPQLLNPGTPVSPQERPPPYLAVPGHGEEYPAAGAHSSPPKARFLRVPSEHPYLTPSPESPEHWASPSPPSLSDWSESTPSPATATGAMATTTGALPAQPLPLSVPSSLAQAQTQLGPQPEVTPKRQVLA
# [20] = small-molecule microarray binders of probe aEGFR, primary screen, biochemical, biotinylated probe, 635/667 nm fluorescence (AID 1097); details: higher = more signal;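 also: probe is a biotinylated anti-EGFR antibody binding compounds printed on slides; score combines fluorescence near 667 nm and signal to noise of each spot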
SMILES,composite z-score [1],composite z-score [2],composite z-score [3],composite z-score [4],composite z-score [5],composite z-score [6],composite z-score [7],z-score [8],composite z-score [9],composite z-score [10],composite z-score [11],z-score [12],z-score [13],z-score [14],composite z-score [15],z-score [16],composite z-score [17],composite z-score [18],composite z-score [19],composite z-score [20]
CC(C)(C)OC(=O)CC[C@@]1(C(=O)N2CCOCC2)N=C(c2ccc(OCCCO)cc2)O[C@@H]1c1ccccc1CN=[N+]=[N-],0.12,0.161,0.254,0.674,1.1,1.88,1.31,3.86 (inactive),0.694,0.186,1.38,-0.335 (inactive),-0.183 (inactive),-0.654 (inactive),3.83,0.675 (inactive),0.313,1.06,0.985,0.103
COc1ccc(-c2cc3c(c(CCc4ccccc4)n2)[Si](C(C)C)(C(C)C)O[C@H]3c2ccccc2)cn1,-0.605,-0.678,-0.0754,0.0306,0.135,0.371,-0.598,0.0071 (inactive),0.16,-0.164,0.469,0.646 (inactive),-0.0525 (inactive),1.23 (inactive),-0.0354,-1.12 (inactive),-0.213,0.75,0.439,-0.0749
C=CCN1C(=O)[C@]2(O[C@H](CCO)[C@@H]([Si](C)(C)c3ccc(OC)cc3)[C@@H]2C)c2cc(N3C(=O)c4ccccc4Oc4ccccc43)ccc21,-0.086,-0.203,-0.0392,0.56,0.0699,0.967,1.03,-1.5 (inactive),0.0141,-0.236,1.41,0.922 (inactive),0.729 (inactive),35.6 (active),2.13,0.77 (inactive),-0.0658,0.458,0.803,-0.115
C=CC[C@]1(C(=O)NCC(O)CO)N=C(c2ccc(OCCCO)cc2)O[C@H]1c1ccccc1CN=[N+]=[N-] (stereo not given in full),1,1.23,-0.0316,0.36,-0.757,0.323,1.23,-0.27 (inactive),0.267,0.189,1.01,-0.0604 (inactive),-0.234 (inactive),-0.83 (inactive),3.51,0.384 (inactive),0.239,-0.62,-0.922,-0.0828
C=CC[C@H](O)c1ccc(O)c(F)c1,0.226,-1.35,-0.076,-0.819,-1.73,-0.676,-0.502,1.17 (inactive),-1.39,0.414,-0.255,-0.63 (inactive),-0.722 (inactive),-1.56 (inactive),-1.36,-0.53 (inactive),-0.103,-0.529,-0.579,-0.115
C=C(C(=O)CC[C@@H](OC(=O)c1ccccc1-c1ccccc1C(=O)O)c1ccc(OCCO)cc1)C(C)C,-0.49,0.235,0.0129,1.11,0.52,0.551,0.512,2.12 (inactive),0.136,0.245,1.55,-0.694 (inactive),-1.26 (inactive),-1.3 (inactive),1.25,0.416 (inactive),0.0028,1.35,1.15,-0.0755
Cc1ccc(S[C@]2(C(=O)NCC(C)C)CC(=O)N(C(C)C)[C@@H]2c2ccc(CO)cc2I)cc1,1.12,1.39,0.0519,-0.41,-0.365,1.18,-0.569,-0.999 (inactive),0.161,0.0327,1.53,-1.68 (inactive),-2.56 (inactive),-0.0302 (inactive),0.979,0.97 (inactive),0.0968,-1.6,-0.0735,-0.127
COc1ccc(C(O)C2C=CC3C(=O)N(c4ccccc4)C(=O)C3N2Nc2ccccc2F)c2ccccc12 (stereo not given),1.24,1.08,0.433,1.14,1.72,1.79,1.23,1.25 (inactive),1.89,-0.233,1.55,-0.466 (inactive),-0.0101 (inactive),0.257 (inactive),3.33,-0.0841 (inactive),0.582,0.117,1.05,0.697
C=CC[C@H](O)c1ccc(O)c2ccccc12,-0.112,0.821,-0.0558,0.513,0.61,0.826,1.3,-0.0666 (inactive),0.193,0.0749,1.56,-7.13 (inactive),-17.9 (active),8.59 (active),1.71,1.49 (inactive),0.0277,1.07,1.07,-0.0151
CCCCC(=C=CC[C@@H](O)c1ccc(OCCO)cc1)CCO,-0.171,0.532,-0.087,0.558,-0.051,1.65,0.922,-0.58 (inactive),0.0121,0.176,0.571,-0.026 (inactive),-1.56 (inactive),-1.06 (inactive),1.6,0.639 (inactive),-0.135,0.424,-0.0085,-0.333
COCCOC(=O)N1C(=O)[C@@]2(c3cc(C#CCNC(N)=O)ccc31)[C@H](c1ccccc1OCCO)N1[C@H](c3ccccc3)[C@H](c3ccccc3)OC(=O)[C@H]1[C@@H]2C(=O)N1CCCCCCC1,1.63,0.646,0.0495,0.57,0.725,0.665,1.1,0.515 (inactive),1.29,1,1.49,0.221 (inactive),0.47 (inactive),2.37 (inactive),1.79,-0.515 (inactive),0.365,0.911,1.11,-0.0121
CCOC(=O)C1=CC[C@@H](c2ccccc2)N(S(=O)(=O)c2ccc(C)cc2)[C@@H]1C#N,-0.182,-0.0258,0.0056,0.388,1.25,1.11,1.05,-0.823 (inactive),0.158,0.0505,0.712,-0.671 (inactive),-2.08 (inactive),0.529 (inactive),2.69,0.405 (inactive),0.0979,-0.59,0.749,-0.013
C=C(CCCC)/C(=C/C[C@@H](OC(C)=O)c1ccc(OCCO)cc1)c1cc(C(=O)OC)ccc1OC,0.0062,0.982,-0.076,-0.314,-0.332,1.37,1.21,2.07 (inactive),0.0501,-0.119,1.55,-0.201 (inactive),-0.52 (inactive),-0.645 (inactive),2.27,0.0811 (inactive),0.0677,0.0148,0.467,-0.0828
COCCCNC(=O)[C@@]1(Cc2ccccc2I)c2ccccc2C(=O)N(C2CCCCC2)[C@H]1c1ccc(CO)cc1,-0.101,0.346,-0.0064,0.527,0.452,0.857,1.35,-4.02 (inactive),-0.729,-0.0994,1.51,-1.83 (inactive),-0.856 (inactive),-1.11 (inactive),2.97,0.0355 (inactive),-0.106,0.556,0.337,-0.0512
COCCOC(=O)N1C(=O)[C@@]2(c3cc(C#CCC(C(=O)OC)C(=O)OC)ccc31)[C@H](C(N)=O)[C@H]1C(=O)O[C@H](c3ccccc3)[C@H](c3ccccc3)N1[C@@H]2c1ccccc1OCCO,-0.453,-0.413,-0.152,0.47,0.937,0.555,1.19,-1.3 (inactive),0.6,-0.0618,1.55,-2.36 (inactive),-1.12 (inactive),2.65 (inactive),1.89,0.533 (inactive),-0.204,1.56,1.06,-0.0661
COCCCNC(=O)[C@]1(Cc2ccccc2CN=[N+]=[N-])N=C(c2ccc(OCCCO)cc2)O[C@@H]1c1ccccc1N=[N+]=[N-],1.19,0.694,0.359,0.425,1.43,0.527,1.11,-0.881 (inactive),0.762,0.0623,0.772,-0.499 (inactive),1.07 (inactive),4.98 (inactive),2.27,1.11 (inactive),0.862,0.0289,-0.217,0.371
C[C@]1(C(=O)NCC(F)(F)F)c2ccccc2C(=O)N(Cc2cc(C(F)(F)F)cc(C(F)(F)F)c2)[C@H]1c1ccc(CO)cc1,0.227,-0.616,-0.0578,0.0766,-0.317,0.275,1.11,0.549 (inactive),0.0351,-0.0994,0.594,0.182 (inactive),-0.0136 (inactive),-0.0066 (inactive),1.35,1.07 (inactive),-0.114,-0.736,-0.802,-0.11
COC(=O)[C@@]1(Cc2ccc(F)cc2)[C@H]2c3cc(C(=O)N4CCCC4)n(CCc4c[nH]c5cc(F)ccc45)c3C[C@H]2CN1C(=O)c1ccccc1,0.198,0.197,0.289,0.634,1.68,2.01,1.35,0.53 (inactive),1.69,0.281,0.765,0.0277 (inactive),1.24 (inactive),1.94 (inactive),3.39,-0.167 (inactive),0.605,0.344,1.02,0.756
[N-]=[N+]=NCc1ccccc1[C@H]1OC(c2ccc(OCCCO)cc2)=N[C@@]1(Cc1ccccc1N=[N+]=[N-])C(=O)O,0.377,1.08,0.0997,0.503,1.37,1.21,1.24,4.15 (inactive),0.632,0.0623,1.57,-0.467 (inactive),-4.46 (inactive),-1.66 (inactive),2.78,-0.0765 (inactive),0.359,0.145,1.06,0.0783
